VACV Venus inh = qHTS for Stage-Specific Inhibitors of Vaccinia Orthopoxvirus: Venus Reporter Primary qHTS; Vaccinia virus Venus reporter expression, fluorescence; AID 720580, 2013; Potency, µM (series often up to 36.5 µM), actives largely listed as inhibitors; 0.46% of 330,000 active; calls by dose curve; tested in A549 cells; further: nearly all actives have a fitted effect of over 30% in size
HCMV inh = qHTS Assay for inhibitors of the human cytomegalovirus (HCMV); activity change, negative = inhibition, % at 57.5 µM; 4.5% of 410,000 active; AID 1259415, 2018; HFF cells, HCMV-luciferase reporter, 72 h; stronger effect = lower value; in the data active means activity change below about -60%; inconclusive means no clear call, values can overlap the other calls; inactive means above about -39%
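HFF cells seeded 16 h at 37C, treated with compounds, infected with luciferase-reporter HCMV at MOI 1 PFU/cell; luciferase read at 72 h post infection, normalized to buffer-only and Salinomycin controls.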
Sm TGR block = qHTS Assay for the Inhibitors of Schistosoma Mansoni Peroxiredoxins. 3% of 360,000 active. purified TGR, DTNB reduction, TNB absorbance 405 nm. Potency, µM (series often up to 114 µM), usual class: inhibitors; further: nearly all actives have a fitted effect of over 60% in size
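Kinetic colorimetric format: TGR-catalysed, NADPH-driven DTNB reduction monitored via TNB absorbance. Enzyme dispensed at 20 nM; compound exposure 15 min at room temperature before reaction start.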
FMDV antiviral = High Throughput Screening for Foot and Mouth Disease Virus Antivirals; FMDV antiviral cell-based qHTS; Potency, µM (top dose mostly 57.9 µM), actives largely listed as inhibitors; 1.2% of 410,000 active; AID 1159524, 2015; calls by dose curve; tested in HEK293T cells; further: read-out not given here; nearly all actives have a fitted effect of over 45% in size
HCV inh = qHTS Assay for Inhibitors of Hepatitis C Virus (HCV); AID 651820, 2012; 3.4% of 340,000 active; Huh7.5.1 HCVcc-Cre infection, luciferase reporter, 44 h; Potency, µM (highest dose often 41.8 µM), usual class: inhibitors
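Reporter virus HCVcc-Cre (~0.5 moi) infects cells exposed to compound; seeding density 1,000 cells/well with 4 h settling beforehand. Luminescence, 15 sec read, taken 44 h post-infection following a 15 min RT substrate incubation.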
VACV mCherry inh = qHTS for Stage-Specific Inhibitors of Vaccinia Orthopoxvirus: mCherry Reporter Primary qHTS; Vaccinia virus mCherry reporter infection, fluorescence; Potency, µM (doses to about 36.5 µM), most hits filed as inhibitors; 0.63% of 310,000 active; AID 720579, 2013; calls by dose curve; tested in A549 cells; further: nearly all actives have a fitted effect of over 35% in size
Large screens that a line does not name were inactive. Sampled rows, rich in hits. Any-hit rate of the full collection: about 9.3%. Unless noted, the call rests on the fitted dose curve; in most records, active means well fitted curve in the direction sought with a large enough effect; inconclusive means small, poorly fitted or top-dose-only effect, or another doubt; inactive means no such curve, though single readings can be large; an effect the other way counts as inactive or inconclusive.

Cc1nc(-c2ccc(C(=O)Nc3ccccc3F)cc2)cs1	HCMV inh -70, FMDV antiviral 8.9µM, HCV inh inconclusive
CC1Sc2ccc(S(=O)(=O)N3CCC(C(=O)NCC(C)c4ccccc4)CC3)cc2NC1=O (stereo not given)	FMDV antiviral inconclusive, HCV inh 11µM
COc1ccc(-c2nc(CS(=O)(=O)CC(=O)Nc3ccc(Cl)cc3)c(C)o2)cc1	Sm TGR block 35.5µM, HCV inh 10µM
CS(=O)(=O)c1ncc(Cl)c(C(=O)Nc2ccc(N3CCOCC3)cc2)n1	Sm TGR block 16µM, HCV inh inconclusive (no result: HCMV inh, FMDV antiviral)
COc1cccc(-c2nc(CS(=O)(=O)CC(=O)NC3CCCCC3C)c(C)o2)c1 (stereo not given)	Sm TGR block 39.8µM
O=C(CSc1nnc(-c2ccc(OC(F)F)cc2)o1)N1CCOCC1	VACV Venus inh inconclusive, HCV inh inconclusive, VACV mCherry inh 15.8µM (no result: FMDV antiviral)
Cc1ccccc1-n1c(C)nc2ccccc2c1=O	none
COc1ccc(Nc2cc(Nc3cc(OC)c(OC)c(OC)c3)ncn2)cc1	HCMV inh -90, FMDV antiviral inconclusive, HCV inh inconclusive
Cc1noc(C)c1S(=O)(=O)Nc1ccc2c(c1)C(=O)N([C@H](C)CO)C[C@H](C)[C@@H](CN(C)C(=O)CCCN(C)C)OCCCC[C@@H](C)O2	none (no result: Sm TGR block, HCV inh)
CCN(CC)CCCOc1ccc(C)cc1Br	none
CCc1nc2c(OCc3ccc(C(=O)N(C)C)cc3)cccn2c1N(C=O)Cc1ccccc1	none (no result: Sm TGR block, HCV inh)
Cc1cc(C(=O)CCl)c(C)n1CCc1ccc(F)cc1	HCMV inh -83, Sm TGR block 2.5µM, FMDV antiviral 28µM, HCV inh inconclusive
Cc1cc(C(=O)COC(=O)c2cccc(S(=O)(=O)N(C)C)c2)c(C)n1CC1CCCO1 (stereo not given)	none
Cc1ccc(CNC(=O)C2CC3Cn4c(nc5cc6ccccc6cc54)C3N2C)o1 (stereo not given)	HCMV inh -101, Sm TGR block 45µM
COC(=O)C1C(O)=C(C=Nc2cccc3ccccc23)C(=O)CC1(C)C (stereo not given)	none
Cc1cc(C)cc(NC(=O)C2CCN(S(=O)(=O)c3ccc4c(c3)NC(=O)C(C)S4)CC2)c1 (stereo not given)	HCMV inh inconclusive, FMDV antiviral inconclusive (no result: VACV Venus inh, VACV mCherry inh)
COc1cccc(CN2CCNC(=O)C2CC(=O)N(C)Cc2nc(C)cs2)c1OC (stereo not given)	Sm TGR block inconclusive
Cc1cccc(-n2nnnc2SCC(=O)Nc2ccc(N3CCN(C)CC3)cc2)c1	HCMV inh -65.7 (no result: VACV Venus inh, VACV mCherry inh)
Fc1ccc(N2Cc3ccccc3-n3nncc3C2)cc1	HCMV inh -104 (no result: Sm TGR block, HCV inh)
CCOC(=O)c1sc(Nc2nc3c(OC)cccc3s2)cc1C	HCV inh 10µM
CCOC(=O)/C=C/C(=O)Nc1nccs1	Sm TGR block 40µM, FMDV antiviral inconclusive
CC(=O)NCCNc1ccnc(-c2ccccc2C(F)(F)F)n1	none (no result: VACV Venus inh, HCMV inh, Sm TGR block, HCV inh, VACV mCherry inh)
CC(=O)Nc1cccc(NC(=O)Nc2cccc(Cl)c2C)c1	HCMV inh -71.0 (no result: Sm TGR block)
COCCN=C1N[C@@H](c2cccc(C(F)(F)F)c2)C(C(=O)OC)=C(C)N1Cc1ccccc1	none
Cn1c(CNC(=O)c2ccco2)nnc1SCC(=O)Nc1cccc(F)c1	none
CC(C)C(=O)NC(Oc1ccccc1Cl)C(Cl)(Cl)Cl (stereo not given)	Sm TGR block 25µM
CCn1c(Cn2nnc(-c3ccccc3)n2)nnc1SCC(=O)Nc1cccc(C(C)=O)c1	HCV inh 35µM (no result: FMDV antiviral)
COC(=O)c1ccccc1NC(=O)CSc1nnnn1-c1ccc(C)cc1C	FMDV antiviral 31.6µM
Brc1ccc(-c2nnc3c4ccccc4nc(N4CCOCC4)n23)cc1	none
CCOc1ccc(NC(=O)c2ccc(-c3csc(C)n3)cc2)cc1	HCV inh inconclusive
CC(C)C(=O)Nc1nnc(S(=O)(=O)N2CCCCCC2)s1	none
COc1ccc(NC(=O)c2[nH]c(C)c(C(C)=O)c2C)cc1S(=O)(=O)N1CCOCC1	HCV inh inconclusive
CCN(CC)S(=O)(=O)c1nnc(NC(=O)c2ccco2)s1	none
COC(=O)C1=C(C)N(Cc2ccc(C(F)(F)F)cc2)C(=NCc2ccccc2)NC1c1cccc(C(F)(F)F)c1 (stereo not given)	HCMV inh -101 (no result: VACV Venus inh, Sm TGR block, FMDV antiviral, HCV inh, VACV mCherry inh)
O=C(Nc1ccccc1F)c1ccc(C(=O)c2ccccc2)cc1	HCMV inh -72
CC(C)NS(=O)(=O)c1ccc(OCC(=O)N2CCN(c3ccccc3)CC2)cc1	none (no result: Sm TGR block)
CC(=O)Nc1ccc(S(=O)(=O)Nc2nccc(C)n2)cc1	none (no result: VACV Venus inh, VACV mCherry inh)
FC(F)(F)c1nc(=S)c2ccccc2[nH]1	Sm TGR block 2µM (no result: VACV Venus inh, VACV mCherry inh)
Cc1c(Cl)cccc1NC(=O)Nc1ccc2snnc2c1	VACV Venus inh inconclusive, HCMV inh -103.9, VACV mCherry inh inconclusive (no result: HCV inh)
COc1cccc(CCNC(=O)C2CCC(=O)N(Cc3cccc(OC)c3)C2)c1 (stereo not given)	none (no result: VACV Venus inh, VACV mCherry inh)
Cc1ccc2c(c1)C(c1ccccc1)N(C(=O)c1cc3ccccc3oc1=O)CC(=O)N2 (stereo not given)	none
CCc1ccccc1N1C(=O)N(Cc2ccccc2C)c2ccccc2S1(=O)=O	VACV Venus inh inconclusive, HCMV inh -105, VACV mCherry inh inconclusive (no result: HCV inh)
CCCCCCCSc1ncnc2[nH]ncc12	none (no result: Sm TGR block)
Cc1cccc(C(C)C)c1NC(=O)c1cccnc1	none
CC(C)CCn1c(N)c(C(=O)NCc2cccs2)c2nc3ccccc3nc21	HCV inh 14µM
Cc1ccc(NC(=O)C2CCC(CNC(=O)[C@@H]3Cc4ccccc4CN3)CC2)cc1 (stereo not given in full)	HCMV inh inconclusive (no result: VACV Venus inh, VACV mCherry inh)
COc1c(C(=O)Nc2ccccc2N2CCOCC2)cc2ccccc2c1Br	HCMV inh inconclusive, FMDV antiviral inconclusive, HCV inh inconclusive (no result: Sm TGR block)
O=C(CN1C(=O)C2CC=CCC2C1=O)Nc1nc(-c2ccc(F)cc2)cs1 (stereo not given)	HCV inh inconclusive (no result: VACV Venus inh, VACV mCherry inh)
Cc1ccccc1NC(=O)CSC1=C(C#N)C(c2ccsc2)CC(=O)N1 (stereo not given)	VACV Venus inh inconclusive, HCMV inh -62, HCV inh inconclusive (no result: VACV mCherry inh)
Nc1ccc(S(=O)(=O)Nc2nccc(/C=C/c3cccc(Br)c3)n2)cc1	HCMV inh -73
COc1cccc(CNC(=O)CC2C(=O)NCCN2Cc2ccoc2)c1OC (stereo not given)	Sm TGR block 20µM
O=C1CC(c2nc3ccccc3[nH]2)CN1c1ccccc1F (stereo not given)	none
Cc1cccc(NC(c2ccccc2F)c2ccc3ccc(C)nc3c2O)n1 (stereo not given)	Sm TGR block 5µM, VACV mCherry inh inconclusive (no result: HCV inh)
Cn1nc(C(=O)NC2CCCc3ccccc32)ccc1=O (stereo not given)	none
O=C(Nc1ccc(OC(F)(F)F)cc1)Nc1cccc([N+](=O)[O-])c1	VACV Venus inh 10µM, HCMV inh -104, HCV inh inconclusive, VACV mCherry inh 10µM
Cc1ccc(S(=O)(=O)Cc2nc(-c3ccc(C(=O)NCc4ccccc4F)cc3)oc2C)cc1	Sm TGR block 7.94µM (no result: VACV Venus inh, HCMV inh, FMDV antiviral, HCV inh, VACV mCherry inh)

Bioassay records from PubChem.
